Sampled rows, rich in hits. Any-hit rate of the full collection: about 32%.
CYP2C9 act: activators of human CYP2C9; activation factor at 5 µM; recombinant CYP2C9, luciferin-H conversion, luminescence; hits give high values; factor 1 = untreated enzyme, 0 = blocked; actives 1.4% (n = 96,000); P11712;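 active = activation factor of 2 or more for CYP2C9 at a 5 µM dose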;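 note: 0 = sulfaphenazole-blocked wells and 1 = vehicle-only wells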
Target sequence (P11712 whole entry, looked up): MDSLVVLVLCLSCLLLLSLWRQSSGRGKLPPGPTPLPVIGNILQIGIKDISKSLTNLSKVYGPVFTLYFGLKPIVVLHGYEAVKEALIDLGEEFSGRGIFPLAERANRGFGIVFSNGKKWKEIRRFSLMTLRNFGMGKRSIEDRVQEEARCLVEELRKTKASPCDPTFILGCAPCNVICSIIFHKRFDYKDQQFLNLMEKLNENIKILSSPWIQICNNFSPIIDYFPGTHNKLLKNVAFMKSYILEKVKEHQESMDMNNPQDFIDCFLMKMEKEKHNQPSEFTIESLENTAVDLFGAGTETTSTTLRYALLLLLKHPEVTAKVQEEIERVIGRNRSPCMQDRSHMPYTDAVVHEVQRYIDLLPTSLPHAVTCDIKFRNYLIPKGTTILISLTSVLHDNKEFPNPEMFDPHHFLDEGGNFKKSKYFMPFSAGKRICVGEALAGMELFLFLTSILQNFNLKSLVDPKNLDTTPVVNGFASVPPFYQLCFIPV
PostGolgi yeast: growth inhibition of a yeast mutant, post-Golgi transport screen | AID 739 | inhibition, % at 10 µM | post-Golgi transport phenotypic cell assay | actives 0.9% (n = 98,000);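 note: yeast cells grown in 1536-well plates; yeast grown about 18 h at 30C before absorbance read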
CYP2C9 inhib: human CYP2C9 inhibition; CYP2C9 Supersomes, luciferin-H conversion, luminescence; P11712; actives 20% (n = 96,000); AID 777; inhibition, % at 5 µM;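 active = blocking of liver enzyme CYP2C9 beyond about 50% at 5 µM, limit read from the data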
CYP2C19 inhib: inhibitors of human CYP2C19; P33261; CYP2C19 Supersomes, luciferin-H EGE luminescence, 30 min; inhibition, % at 5 µM; actives 21% (n = 96,000); AID 778;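 active = CYP2C19 inhibition above a set limit at 5 µM in the primary screen, cut at about 50% in these data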;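 note: plate controls were negative control wells for no effect and 2.5 mM tranylcypromine positive control for full effect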
PostGolgi ctrl: growth of the yeast control strain, post-Golgi counter-screen; actives 5% (n = 98,000); inhibition, % at 10 µM; AID 738; efflux-deficient yeast background strain, growth absorbance A615, 16 h
CYP2C19 act: increases human CYP2C19 enzyme activity; 96,000 tested, under 10 active; AID 1025; activation factor at 5 µM; recombinant CYP2C19, luciferin-H EGE luminescence; hits give high values; 0 = fully inhibited enzyme, 1 = untreated enzyme;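 active = activation factor of at least 2 at 5 µM in the primary screen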;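 note: 0 = wells with 2.5 mM tranylcypromine and 1 = vehicle-only wells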
* hit, by the source's call; x = no result shown. Cut-off read from the data, not from the text of the source, unless noted: active = inhibition above about 30%; inactive = the rest.

SMILES	CYP2C9 act	PostGolgi yeast	CYP2C9 inhib	CYP2C19 inhib	PostGolgi ctrl	CYP2C19 act
CC(=O)SCCC(=O)N1C(C)CCCC1C(=O)O (stereo unspecified)	1	-4	-2	-8	-21	1.1
CC(C)N(C(=O)CSc1nn2c(=O)c(C(C)(C)C)nnc2s1)c1ccccc1	0.1	9	89*	88*	4	0.1
Cc1cc(=O)[nH]c(SCCOc2cccc(C(F)(F)F)c2)n1	1	-7	-1	18	19	0.8
Brc1cc2c(cc1/C=N/Nc1nc(N3CCCC3)nc(N3CCOCC3)n1)OCO2	0.7	-7	31	23	25	0.8
COC(=O)CC/C(O)=C1/C(=N)CC(C)(C)CC1=O	1	22	3	0	2	1
CCOC(=O)c1c(NC(=O)Cn2nnc(-c3ccc(Cl)cc3)n2)sc(CC)c1C	0.3	6	74*	15	9	0.9
Cn1cccc1C(=O)C(=O)Nc1cccc(Cl)c1Cl	2*	-6	-99	28	12	0.7
CCOc1cc(CNCCO)cc(Br)c1OCc1ccc(Cl)cc1Cl	1.1	27	-7	38	90*	0.6
Cc1noc(/C=C/NCc2cccnc2)c1S(=O)(=O)N(C)CC(=O)N1CCc2ccccc21	0.2	-15	78*	17	4	0.8
CS(=O)(=O)N(CC(=O)NCC1CCCO1)Cc1ccc(Cl)cc1 (stereo unspecified)	1	9	4	78*	2	0.2
CC(=O)Nc1ccccc1OCC(=O)c1cc(C)n(Cc2cccs2)c1C	0.7	-1	32	80*	13	0.2
COc1cc(S(=O)(=O)Nc2c(C)cc(C)cc2C)ccc1Cl	0.9	4	14	44	5	0.6
COc1ccccc1OCC(=O)Nc1nnc(-c2ccco2)s1	0.6	-9	42	20	14	0.8
CCN(C(=O)CCc1nc(-c2ccc(OC)cc2)no1)c1cc(OC)ccc1OC	0.3	3	75*	59*	8	0.4
Cc1ccc(-n2c(SCC(=O)Nc3cc(C)on3)nc3c(c2=O)SC(C)C3)cc1 (stereo unspecified)	0.7	-16	34	18	22	0.8
Cc1ccc(-c2nc3ccccc3s2)cc1S(=O)(=O)N1CCOCC1	0.9	-7	13	19	34*	0.8
COc1ccc(Cc2nnn(CC(=O)O)n2)cc1	1.3	-9	-27	-2	15	1
CN1CCN(C2=C(Cl)C(=O)N(C3CCCCC3)C2=O)CC1	1	-16	2	94*	20	0.1
CCc1nn(C(C)C(=O)N2CCc3ccccc3C2)c(=O)c2cc3occc3n12 (stereo unspecified)	0.4	-2	61*	94*	8	0.1
O=C(c1ccc([N+](=O)[O-])cc1)N(Cc1ccc(Cl)cc1Cl)N1C(=O)CCCC1=O	0.8	3	20	64*	12	0.4
FC(F)(F)c1nc(-c2cccs2)ncc1-c1nnnn1-c1ccc(Cl)cc1	0.5	21	52*	-3	53*	1
O=C1c2ccccc2NC2CCCCCN12 (stereo unspecified)	x	-4	x	x	-2	x
COc1ccc2c(c1)c1ncnc(N3CCN(Cc4ccc5c(c4)OCO5)CC3)c1n2C	0.2	5	82*	22	17	0.8
COc1cccc(-n2nnnc2SCC(=O)N2CCCc3ccccc32)c1	0.8	-10	19	52*	8	0.5
CN(c1ccccc1)c1nc(-n2ccnc2)nc(-n2ccnc2)n1	0.6	48*	44	79*	55*	0.2
SMILES	CYP2C9 act	PostGolgi yeast	CYP2C9 inhib	CYP2C19 inhib	PostGolgi ctrl	CYP2C19 act
CCOC(=O)c1c(NS(=O)(=O)Cc2ccccc2)sc2c1CCCC2	0	6	95*	99*	36*	0
Cc1cccc2cc(CN(Cc3ccccc3)C(=O)c3cccc(F)c3)c(Cl)nc12	0.4	-4	62*	42	21	0.6
CC(C)(C)NC(=O)CSC(=Nc1cccc(F)c1)NC#N	0.7	6	32	6	2	0.9
COc1ccc(CN(C(=O)c2ccco2)c2ccc(Br)cc2)cc1OC	0.1	-22	89*	80*	28	0.2
Cc1nn(-c2ccccc2)c2sc(C(=O)N(CC(=O)NC3CCCC3)Cc3ccco3)cc12	0.3	10	70*	72*	21	0.3
COc1ccccc1N1CCN(/N=C/C=C\c2ccco2)CC1	1	5	1	18	-4	0.8
O=C(C1CCCN(S(=O)(=O)c2cccc3nsnc23)C1)N1CCN(c2ccccn2)CC1 (stereo unspecified)	0.2	-6	76*	29	9	0.7
CCOC(=O)N1CCN(C(=O)c2ccc3c(=O)n(CCc4ccccc4)c(=S)[nH]c3c2)CC1	0.3	-6	71*	72*	2	0.3
Brc1ccc(C2C3=C(Nc4ncnn42)c2ccccc2OC3c2ccncc2)cc1 (stereo unspecified)	0.1	-3	89*	55*	40*	0.4
COCCCNC(=O)C(F)(F)C(F)(F)C(=O)NCCCOC	1	1	-4	0	-5	1
CCCOc1ccc(CC(CC(=O)O)(C(=O)O)C(=O)O)cc1	1.1	-3	-6	1	7	1
N#CC1(c2ccccc2)CCCN1C(=O)c1ccccc1Br (stereo unspecified)	1	-5	0	11	-3	0.9
CCSc1nc2c(c(=O)[nH]1)C(c1ccncc1)C(C(=O)OC)=C(C)N2 (stereo unspecified)	0.5	10	52*	76*	4	0.2
Cc1cc2ccccc2c(=O)n1CC(=O)NC1CCCCCC1	1	-2	0	64*	1	0.4
CCCCn1c(-c2nonc2N)nc2ccccc21	0.7	0	27	6	10	0.9
CNc1nc(C)cc(C)c1S(=O)(=O)c1ccc(C)cc1	3.6*	-5	-261	82*	15	0.2
O=C(CN(CCc1ccccc1)C(=O)CN1C(=O)COc2ccccc21)NCc1ccco1	0.7	0	30	36	25	0.6
CC(C)(C)NC(=O)COC(=O)c1cncc(Br)c1	1	8	-5	6	9	0.9
Cc1cccc2cc(C#N)c(SCC(=O)N3CCC(C)CC3)nc12	0.4	-2	59*	35	9	0.6

From PubChem
